Assay results: PubChem BioAssay AID504845 (National Center for Advancing Translational Sciences (NCATS), 2011)
“And” between values parts separate entries of the source, which are not always exact repeats. Identical values can stand only once. The whole screen tested about 390,000 compounds, of which about 150 (0.038%) were called active. Inconclusive results (about 3%) are left out. The call rests on the fitted dose curve; in most records, active means well fitted inhibition curve with a large enough effect; inconclusive means small, poorly fitted or top-dose-only effect; inactive means no such curve, though single readings can be large or run the other way. This excerpt belongs to a sample that is enriched for actives. A structure can be active in one record and inactive in another.

Biological target: Regulator of G-protein signaling 4 (Homo sapiens) (UniProt P49798)
Experiment: Inhibitors of Regulator of G Protein Signaling (RGS) 4: qHTS; further: nearly all actives have a fitted effect of over 75% in size
Conditions: Transcreener GDP fluorescence polarization, RGS4-accelerated GTP hydrolysis; series mostly up to 56.9 µM; activity change, negative = inhibition: at the top concentration
Source text: G-protein-coupled receptors (GPCRs) are well-established targets for drug discovery and development. Members of the "regulator of G-protein signaling" (RGS)-protein superfamily have recently emerged as critical modulators of specific GPCR signaling pathways. […] Combining specific RGS domain inhibitors with existing GPCR agonists should potentiate cellular responses and could also increase the specificity of action of existing therapeutics. Small molecule modulators of RGS domain activity should also have clinical utility in inhibiting or potentiating the actions of endogenous GPCR agonists. In particular, the diversity of RGS proteins with highly localized and dynamically regulated distributions in the human brain makes this family of proteins attractive targets for pharmacotherapy of central nervous system (CNS) disorders such as Parkinson's disease, schizophrenia, and anxiety.
This assay was used to screen the NIH Molecular Libraries Small Molecule Repository (MLSMR) in order to identify a small molecule that inhibits RGS4.
NIH Chemical Genomics Center [NCGC]
NIH Molecular Libraries Probe Centers Network [MLPCN]
Assay Submitter (PI): David Siderovski, University of North Carolina Chapel Hill (School of Medicine)
Two microliters of 500nM (2x working concentration) is dispensed into black medium-binding solid-bottom Kalypsys plates. Then with the Kalypsys pintool 23nl of control and compounds are transferred; the control compound is […] CCG-4986 (working concentration). […] An initial fluorescent polarization read (620 nm/688 nm) is performed on the Envision before the plate is incubated for 90 minutes at 30 deg C at a relative humidity of 80%. The plate is once more centrifuged at 1000 RPM for 15 seconds and another Envision fluorescent polarization (620 nm/688 nm) read is carried out.
On the % scale 0 is the no-effect control and ±100 the full control effect; potency means the concentration at half of the fitted maximal effect.

Chain of Regulator of G-protein signaling 4 (Homo sapiens) (P49798 whole entry, looked up): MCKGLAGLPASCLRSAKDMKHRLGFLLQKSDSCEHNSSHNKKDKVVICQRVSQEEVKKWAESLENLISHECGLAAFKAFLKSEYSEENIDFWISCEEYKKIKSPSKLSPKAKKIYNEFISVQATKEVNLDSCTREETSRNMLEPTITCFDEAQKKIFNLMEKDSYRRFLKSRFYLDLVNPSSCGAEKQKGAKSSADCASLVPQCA

Row | SMILES | Potency | activity change, negative = inhibition
1 | CC(=O)c1c(O)c(C)c(O)c(Cc2c(O)c3c(c(C(=O)/C=C/c4ccccc4)c2O)OC(C)(C)C=C3)c1O | inactive and 10.6 µM (active) | –
2 | CC(=O)OC1C([N+]2(C)CCCCC2)C[C@H]2C3CC[C@H]4C[C@H](OC(C)=O)C([N+]5(C)CCCCC5)CC4(C)C3CCC12C (stereo partly drawn) | – | 40% (inactive)
3 | CCCN(C/C=C/I)C1CCc2ccc(O)cc2C1 (stereo not drawn) | – | -20% (inactive)
